Measurements published in PubChem BioAssay (NCATS).
Inconclusive results are not listed. Calls of active or inactive are those of the source. Calls follow the shape of the full dose curve.

Test: Primary qHTS for Vero E6 cytotoxicity: counterscreen for inhibitors of SARS-S pseudo-typed particle cell entry (AID 1479150)
Details: cell viability; series mostly up to 57.1 µM; activity change, negative = cytotoxicity: at the top concentration
% is scaled to controls: 0 for no effect and ±100 for the full control effect.

Structure (SMILES)	activity change, negative = cytotoxicity	outcome
CC(C(=O)O)c1ccc(/C=C2\CCCCC2=O)cc1 (stereo not given)	-16.3% (inactive)	
O=c1cc[nH]c(=O)[nH]1		inactive
N[C@@H](CCC(=O)N[C@@H](CS)C(=O)NCC(=O)O)C(=O)O	-1.57% [at 26.4 µM] (inactive)	
O=C1CC[C@H](C(=O)N2CCCCC2)N1	-4.11% (inactive)	
O=C1O[C@H](CO)[C@@H](O)[C@H](O)[C@H]1O		inactive
CN=C(NC#N)NCCSCc1nc[nH]c1C		inactive
CS(=O)(=O)c1ccc([C@@H](O)[C@@H](CF)NC(=O)C(Cl)Cl)cc1		inactive
Cc1c[nH]c2ccccc12	0.869% (inactive)	
Clc1ccc2nsnc2c1NC1=NCCN1	-0.362% (inactive)	
CCN(Cc1ccncc1)C(=O)C(CO)c1ccccc1 (stereo not given)	-2.72% (inactive)	
C#C[C@]1(O)CC[C@H]2[C@@H]3CCc4cc(OC5CCCC5)ccc4[C@H]3CC[C@@]21C		inactive
NS(=O)(=O)c1cc(-c2nn[nH]n2)c(NCc2cccs2)cc1Cl	-7.12% (inactive)	
CCCCCCCC(=O)OCC(COC(=O)CCCCCCC)OC(=O)CCCCCCC	-3.15% (inactive)	
CC(C)Cc1ccc(C(C)C(=O)O)cc1 (stereo not given)		inactive
COCCCOc1ccnc(CS(=O)c2nc3ccccc3[nH]2)c1C (stereo not given)	1.12% (inactive)	
CCOC(=O)c1ccccc1O	-4.31% (inactive)	
OC[C@H]1O[C@@H](Oc2ccc(O)cc2)[C@H](O)[C@@H](O)[C@@H]1O	2.79% (inactive)	
Cc1cc(C)nc(NS(=O)(=O)c2ccc(N)cc2)n1		inactive
CCN1CCCC1CNC(=O)c1cc(S(=O)(=O)CC)c(N)cc1OC (stereo not given)	-4.37% (inactive)	
C[C@]12CCC(=O)C=C1CC[C@@H]1[C@@H]2[C@@H](O)C[C@@]2(C)[C@H]1CC[C@]2(O)C(=O)COC(=O)CCC(=O)O		inactive
